For some assays here: Measured potencies and affinities stand elsewhere.
Columns and labels:
Design in all cases: scale not given: direction of the effect not stated beside the values
[1] = target: Protein translocase subunit SecA (Escherichia coli (strain K12)) (UniProt P10408); assay: Assay to Identify E. coli SecA ATPase Inhibitors; type: functional; conditions: 30 µM
[2] = target: T1, Ubiquitin-activating enzyme e1, putative (Leishmania donovani (strain BPK282A1)) (UniProt E9BSI1); assay: Leishmania donovani Ubiquitin Activating Enzyme (LdE1); type: functional; conditions: 30 µM
T1 sequence (whole entry): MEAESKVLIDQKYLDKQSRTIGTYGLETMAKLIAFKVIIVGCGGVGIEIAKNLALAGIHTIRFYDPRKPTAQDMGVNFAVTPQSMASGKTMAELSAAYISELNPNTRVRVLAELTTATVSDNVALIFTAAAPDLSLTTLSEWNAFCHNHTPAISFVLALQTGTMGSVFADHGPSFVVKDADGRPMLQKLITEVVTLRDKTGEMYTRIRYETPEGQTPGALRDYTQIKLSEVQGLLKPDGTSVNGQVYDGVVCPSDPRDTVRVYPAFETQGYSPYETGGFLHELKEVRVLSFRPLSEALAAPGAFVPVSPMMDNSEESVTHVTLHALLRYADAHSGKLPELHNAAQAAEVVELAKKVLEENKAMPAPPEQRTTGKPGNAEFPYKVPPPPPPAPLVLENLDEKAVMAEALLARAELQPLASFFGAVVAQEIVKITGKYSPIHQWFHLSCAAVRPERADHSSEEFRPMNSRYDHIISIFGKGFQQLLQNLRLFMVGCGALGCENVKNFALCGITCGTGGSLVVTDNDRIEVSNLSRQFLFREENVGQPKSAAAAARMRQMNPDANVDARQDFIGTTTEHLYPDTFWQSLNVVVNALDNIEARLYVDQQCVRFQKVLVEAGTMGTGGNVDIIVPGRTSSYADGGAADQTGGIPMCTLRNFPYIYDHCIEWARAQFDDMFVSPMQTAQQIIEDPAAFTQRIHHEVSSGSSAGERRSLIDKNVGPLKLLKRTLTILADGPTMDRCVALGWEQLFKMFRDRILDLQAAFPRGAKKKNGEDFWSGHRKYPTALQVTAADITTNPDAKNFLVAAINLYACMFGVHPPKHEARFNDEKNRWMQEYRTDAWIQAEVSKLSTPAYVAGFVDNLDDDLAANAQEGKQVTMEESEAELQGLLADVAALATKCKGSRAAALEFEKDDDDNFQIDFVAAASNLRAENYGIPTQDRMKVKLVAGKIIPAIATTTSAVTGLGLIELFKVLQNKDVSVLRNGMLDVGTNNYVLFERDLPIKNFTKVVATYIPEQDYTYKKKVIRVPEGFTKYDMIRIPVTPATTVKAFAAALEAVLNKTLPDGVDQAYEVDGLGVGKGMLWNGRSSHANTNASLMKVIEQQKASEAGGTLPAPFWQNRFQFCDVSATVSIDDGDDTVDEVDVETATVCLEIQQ

[3] = target: AMP-activated protein kinase, AMPK (Homo sapiens) (UniProt P54646+O43741+P54619+Q9UGJ0+Q9Y478+Q13131+Q9UGI9); assay: AMP-dependent Kinase enzyme assay. An in vitro enzyme assay that detects ADP turnover that is directly proportional to AMPK activity. This uses naive AMPK that is activated during the assay with MK-8722; type: functional; conditions: 30 µM
[4] = target: Sialic acid-binding Ig-like lectin 9 (Homo sapiens) (UniProt Q9Y336); assay: Hs-Siglec9 ALPHAscreen SOP 20170721; conditions: 10 µM
Trypanosoma cruzi = assay: Trypanosoma cruzi phosphomannomutase and mannose-1-phosphate guanylyltransferase assay; type: functional; conditions: 10 µM
[5] = target: T2, Arginase-2, mitochondrial (Homo sapiens) (UniProt P78540); assay: in vitro enzyme assay to detect the production of urea directly proportional to the activity of Arginase II; type: functional; conditions: 33.3 µM; note: in the data most compounds retested in dose-response had high values
T2 sequence (whole entry): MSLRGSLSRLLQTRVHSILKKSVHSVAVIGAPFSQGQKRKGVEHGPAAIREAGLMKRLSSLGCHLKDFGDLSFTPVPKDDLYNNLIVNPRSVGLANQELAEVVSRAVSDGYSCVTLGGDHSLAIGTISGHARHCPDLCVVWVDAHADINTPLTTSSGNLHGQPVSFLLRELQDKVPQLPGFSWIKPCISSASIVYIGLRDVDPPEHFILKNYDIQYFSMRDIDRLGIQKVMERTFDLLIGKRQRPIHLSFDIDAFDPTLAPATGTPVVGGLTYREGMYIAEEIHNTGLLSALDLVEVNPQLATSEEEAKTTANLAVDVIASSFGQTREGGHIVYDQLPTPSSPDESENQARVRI

[6] = target: T3, Proteasome subunit beta (Trypanosoma cruzi) (UniProt O96673); assay: Trypanosoma cruzi proteasome chymotrypsin-like activity (TcProtChymo) assay.; note: in the data most compounds retested in dose-response had high values; type: functional; conditions: 9.37 µM
T3 sequence (whole entry): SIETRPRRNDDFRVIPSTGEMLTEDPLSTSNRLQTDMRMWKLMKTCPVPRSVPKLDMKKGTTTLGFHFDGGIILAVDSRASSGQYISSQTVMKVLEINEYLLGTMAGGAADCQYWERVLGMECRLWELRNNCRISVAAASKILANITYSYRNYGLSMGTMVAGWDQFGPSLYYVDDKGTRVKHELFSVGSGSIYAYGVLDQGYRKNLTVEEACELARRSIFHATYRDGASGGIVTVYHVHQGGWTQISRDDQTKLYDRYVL

Homo sapiens = species on record: Homo sapiens; assay: To identify inhibition of the IFN signalling (Jak-Stat) pathway via expression of an eGFP reporter gene under the control of an IFN-stimulated response element (ISRE) containing MxA promoter.; type: functional; conditions: 30 µM
[7] = target: T4, Tyrosyl-tRNA synthetase, putative (Trypanosoma cruzi (strain CL Brener)) (UniProt Q4DSP6); assay: Trypanosoma cruzi tyrosyl tRNA synthetase (TcYRS) _High Tyrosine SOP; type: functional; conditions: 30 µM; note: in the data most compounds retested in dose-response had high values
T4 sequence (whole entry): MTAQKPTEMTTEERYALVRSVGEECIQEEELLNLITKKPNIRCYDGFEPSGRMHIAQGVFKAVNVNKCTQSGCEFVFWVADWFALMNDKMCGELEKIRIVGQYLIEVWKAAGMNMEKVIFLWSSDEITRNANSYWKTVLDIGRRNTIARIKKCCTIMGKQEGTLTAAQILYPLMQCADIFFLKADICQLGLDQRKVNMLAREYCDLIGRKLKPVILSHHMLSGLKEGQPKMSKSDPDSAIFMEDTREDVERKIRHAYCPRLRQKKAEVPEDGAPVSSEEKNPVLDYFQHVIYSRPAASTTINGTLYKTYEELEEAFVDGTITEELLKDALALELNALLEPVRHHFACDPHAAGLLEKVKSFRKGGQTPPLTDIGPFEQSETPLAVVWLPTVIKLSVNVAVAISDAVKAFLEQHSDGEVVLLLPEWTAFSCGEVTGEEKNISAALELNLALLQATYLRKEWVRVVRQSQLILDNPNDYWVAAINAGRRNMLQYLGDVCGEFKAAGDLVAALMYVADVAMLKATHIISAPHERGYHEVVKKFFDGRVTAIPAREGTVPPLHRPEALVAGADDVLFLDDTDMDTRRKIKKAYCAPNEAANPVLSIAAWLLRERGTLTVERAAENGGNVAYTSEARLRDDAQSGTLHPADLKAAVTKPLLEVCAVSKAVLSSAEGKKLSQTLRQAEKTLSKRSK

[8] = target: T4, Tyrosyl-tRNA synthetase, putative (Trypanosoma cruzi (strain CL Brener)); assay: Trypanosoma cruzi tyrosyl tRNA synthetase (TcYRS) SOP; type: functional; conditions: 30 µM
[9] = target: Chromo domain-containing protein 1 (Saccharomyces cerevisiae (strain ATCC 204508 / S288c) (Baker's yeast)) (UniProt P32657); assay: ScCHD-1 Enzyme Inhibition Assay; type: functional; conditions: 30 µM; note: in the data most compounds retested in dose-response had high values
Chain of Chromo domain-containing protein 1 (Saccharomyces cerevisiae (strain ATCC 204508 / S288c) (Baker's yeast)) (P32657 whole entry, the tested form may be a part): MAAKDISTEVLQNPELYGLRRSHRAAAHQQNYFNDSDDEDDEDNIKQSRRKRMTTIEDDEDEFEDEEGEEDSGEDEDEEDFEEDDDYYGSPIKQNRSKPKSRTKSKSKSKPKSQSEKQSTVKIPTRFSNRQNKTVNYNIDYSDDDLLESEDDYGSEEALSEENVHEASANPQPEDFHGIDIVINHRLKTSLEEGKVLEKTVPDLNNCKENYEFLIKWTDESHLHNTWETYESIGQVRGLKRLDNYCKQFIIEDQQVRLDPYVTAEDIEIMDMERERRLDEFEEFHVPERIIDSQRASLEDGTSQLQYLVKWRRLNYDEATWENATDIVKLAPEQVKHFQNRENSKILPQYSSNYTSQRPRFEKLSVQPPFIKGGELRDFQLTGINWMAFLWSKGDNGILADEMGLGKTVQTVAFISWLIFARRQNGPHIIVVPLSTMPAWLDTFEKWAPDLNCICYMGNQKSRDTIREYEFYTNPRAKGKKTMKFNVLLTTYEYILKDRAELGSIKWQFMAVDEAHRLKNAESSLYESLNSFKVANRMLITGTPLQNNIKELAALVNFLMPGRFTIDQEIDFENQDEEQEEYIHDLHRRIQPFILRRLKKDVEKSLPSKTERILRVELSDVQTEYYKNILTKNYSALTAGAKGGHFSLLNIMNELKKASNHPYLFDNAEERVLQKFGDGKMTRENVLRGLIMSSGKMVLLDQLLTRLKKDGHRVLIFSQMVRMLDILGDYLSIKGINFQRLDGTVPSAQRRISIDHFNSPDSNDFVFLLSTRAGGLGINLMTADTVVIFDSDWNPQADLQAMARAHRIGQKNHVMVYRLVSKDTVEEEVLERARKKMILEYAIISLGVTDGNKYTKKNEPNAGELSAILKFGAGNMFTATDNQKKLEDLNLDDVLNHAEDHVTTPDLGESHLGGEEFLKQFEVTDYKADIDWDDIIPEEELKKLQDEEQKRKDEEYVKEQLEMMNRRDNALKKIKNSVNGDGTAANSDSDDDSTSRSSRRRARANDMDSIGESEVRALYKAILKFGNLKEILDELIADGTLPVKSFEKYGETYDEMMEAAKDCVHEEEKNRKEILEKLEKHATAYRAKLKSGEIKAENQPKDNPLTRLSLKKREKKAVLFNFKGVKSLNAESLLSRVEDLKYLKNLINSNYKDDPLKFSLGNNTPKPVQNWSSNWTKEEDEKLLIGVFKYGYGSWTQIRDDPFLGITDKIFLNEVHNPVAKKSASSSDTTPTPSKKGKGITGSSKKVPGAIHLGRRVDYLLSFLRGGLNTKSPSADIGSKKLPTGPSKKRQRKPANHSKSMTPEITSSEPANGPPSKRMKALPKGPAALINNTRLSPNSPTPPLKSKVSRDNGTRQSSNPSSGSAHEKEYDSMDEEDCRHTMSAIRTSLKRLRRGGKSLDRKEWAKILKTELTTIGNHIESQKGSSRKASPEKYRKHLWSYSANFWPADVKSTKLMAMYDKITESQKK

Chain of Protein translocase subunit SecA (Escherichia coli (strain K12)) (P10408 whole entry): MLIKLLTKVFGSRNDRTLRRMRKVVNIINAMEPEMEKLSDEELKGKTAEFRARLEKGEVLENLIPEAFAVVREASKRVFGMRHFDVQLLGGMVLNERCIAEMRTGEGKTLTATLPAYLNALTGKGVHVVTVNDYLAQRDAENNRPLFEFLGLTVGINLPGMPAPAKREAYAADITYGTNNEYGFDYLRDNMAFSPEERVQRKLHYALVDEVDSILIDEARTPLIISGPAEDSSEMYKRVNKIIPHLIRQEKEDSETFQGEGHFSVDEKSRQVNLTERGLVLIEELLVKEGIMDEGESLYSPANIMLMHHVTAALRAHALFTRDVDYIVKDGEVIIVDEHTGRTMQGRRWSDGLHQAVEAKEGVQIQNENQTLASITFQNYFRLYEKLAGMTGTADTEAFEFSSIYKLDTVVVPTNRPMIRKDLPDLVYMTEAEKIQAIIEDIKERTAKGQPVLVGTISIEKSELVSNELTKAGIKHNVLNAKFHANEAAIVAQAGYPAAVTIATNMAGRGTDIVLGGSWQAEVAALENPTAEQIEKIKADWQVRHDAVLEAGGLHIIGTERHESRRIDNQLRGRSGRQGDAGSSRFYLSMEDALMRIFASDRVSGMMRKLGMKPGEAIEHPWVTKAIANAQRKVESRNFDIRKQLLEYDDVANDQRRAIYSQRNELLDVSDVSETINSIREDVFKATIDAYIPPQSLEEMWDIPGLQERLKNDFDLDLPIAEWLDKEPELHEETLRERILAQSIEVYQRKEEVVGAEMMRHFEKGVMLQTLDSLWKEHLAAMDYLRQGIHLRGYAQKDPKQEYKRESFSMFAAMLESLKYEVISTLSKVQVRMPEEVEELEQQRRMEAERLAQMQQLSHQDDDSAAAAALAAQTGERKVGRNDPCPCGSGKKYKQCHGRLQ
Chain of Sialic acid-binding Ig-like lectin 9 (Homo sapiens) (Q9Y336 whole entry): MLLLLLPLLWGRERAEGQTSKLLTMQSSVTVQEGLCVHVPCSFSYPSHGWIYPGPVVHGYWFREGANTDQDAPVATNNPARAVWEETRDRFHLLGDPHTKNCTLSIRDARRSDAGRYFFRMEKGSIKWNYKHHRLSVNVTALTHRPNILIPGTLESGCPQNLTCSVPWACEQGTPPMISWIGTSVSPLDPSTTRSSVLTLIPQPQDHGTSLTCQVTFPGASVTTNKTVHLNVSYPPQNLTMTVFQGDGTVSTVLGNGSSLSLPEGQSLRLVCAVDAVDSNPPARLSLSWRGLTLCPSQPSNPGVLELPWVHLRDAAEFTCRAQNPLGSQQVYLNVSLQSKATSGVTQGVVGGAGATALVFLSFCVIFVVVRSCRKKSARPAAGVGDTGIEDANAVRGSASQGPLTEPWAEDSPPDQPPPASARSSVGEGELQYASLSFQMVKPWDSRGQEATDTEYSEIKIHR

SMILES	Percent Effect [1] [%]	Percent Effect [2] [%]	Percent Effect [3] [%]	Percent Effect [4] [%]	Percent Effect (Trypanosoma cruzi) [%]	Percent Effect [5] [%]	Percent Effect [6] [%]	Percent Effect (Homo sapiens) [%]	Percent Effect [7] [%]	Percent Effect [8] [%]	Percent Effect [9] [%]
Cc1cc2n(n1)CC(CNC1CCN(c3ccc(F)cc3)CC1)CN2 (stereo not given)	-2.69	8.11	-9.27	18.6	6.35	15.1	-0.0858	-21.8	1.07	18.5	-6.89
O=C(CCc1ccccc1)Nc1ncccc1OC(F)F	-2.62	6.94	-0.321	-1.86	-3.4	-0.883	13.5	-3.51	1.05	0	-2.3
O=C(NCCNc1ncccn1)N1CCCC(C(F)(F)F)C1 (stereo not given)	-2.28	10.8	3.11	-0.403	-2.12	-1.43	7.59	6.58	4.76	19.5	-5.39
COCCn1ccc(=O)c(OCC(=O)Nc2cccc(C(C)=O)c2)c1C	-2.27	12	3.85	5.25	0.982	-5.11	13.5	-24.6	8.47	20.5	-3.7
CCN1CCC(NC(=O)CN2CCCC2Cn2cncn2)CC1 (stereo not given)	-0.772	6.33	-1.15	-1.21	-5.64	0.645	8.92	4.26	3.12	2.53	-22.4
COc1ccccc1CC(=O)N1CCC(NCc2cccnc2)CC1	-3.89	16.2	-2.91	-2.63	-9.01	-0.924	7.18	3.6	3.96	3.66	-3.87
CC(NC(=O)NCCCc1n[nH]c(N)c1C#N)c1cccs1 (stereo not given)	-4.67	22.8	38.5	-12.2	6.52	-14.1	16.6	15.9	8.37	24.1	-7.24
CS(=O)(=O)N1CCOCC2(CN(Cc3ccco3)CCO2)C1 (stereo not given)	-1.05	5.48	3.7	1.39	-1.19	4.79	5.39	1.38	6.25	11.1	0.698
COc1cc(C(C)=O)ccc1OCC(=O)N(C)Cc1cnn(C)c1	-4.48	21.1	-7.57	7.64	4.76	1.44	6.18	6.99	6.4	25.9	-10.6
Cc1cnn(CC2CCCN2Cc2coc(-c3cccs3)n2)c1 (stereo not given)	-6.03	0	3.45	-6.51	-1.37	0.909	1.77	5.98	2.15	10	-1.19

From ChEMBL document CHEMBL3988442, “University of Dundee, Small-Polar-MMV Screening Library” (2021)
